Rows were chosen to be rich in hits. Some 7.3% of all compounds tested hit in one or more screens of this group.
FLuc modulator = qHTS profiling assay for firefly luciferase inhibitor/activator using purifed enzyme and Km concentrations of substrates (counterscreen for miR-21 project); Luciferin 4-monooxygenase (Photinus pyralis), P08659; AID 588342, 2011; purified FLuc, Km substrates, luminescence inhibition; actives 6.9% (n = 360,000); Potency, µM (doses to about 57.5 µM), for inactives: at the highest dose activity change, negative = inhibition, actives largely listed as inhibitors;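 note: plate controls were vehicle for no effect and reference inhibitor for full effect; nearly all actives have a fitted effect of over 55% in size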
Target sequence (P08659 whole entry, looked up): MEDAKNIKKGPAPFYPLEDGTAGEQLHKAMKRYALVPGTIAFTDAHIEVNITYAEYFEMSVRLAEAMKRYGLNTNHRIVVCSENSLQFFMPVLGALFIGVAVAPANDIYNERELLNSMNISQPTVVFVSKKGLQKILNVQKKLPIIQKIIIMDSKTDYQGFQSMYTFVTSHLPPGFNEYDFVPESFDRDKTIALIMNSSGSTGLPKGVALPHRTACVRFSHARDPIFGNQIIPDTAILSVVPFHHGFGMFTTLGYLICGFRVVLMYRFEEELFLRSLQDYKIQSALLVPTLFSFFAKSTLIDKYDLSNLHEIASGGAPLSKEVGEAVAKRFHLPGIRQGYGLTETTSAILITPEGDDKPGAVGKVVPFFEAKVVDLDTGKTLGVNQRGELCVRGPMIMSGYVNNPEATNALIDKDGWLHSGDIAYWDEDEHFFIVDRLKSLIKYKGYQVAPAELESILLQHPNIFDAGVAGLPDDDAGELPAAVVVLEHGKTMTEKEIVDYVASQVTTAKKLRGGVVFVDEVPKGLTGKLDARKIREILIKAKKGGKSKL
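Purified P. pyralis luciferase, 10 nM final, with Km-level 10 uM D-luciferin and 10 uM ATP in 50 mM Tris acetate pH 7.5, 10 mM Mg acetate, 0.01% Tween-20, 0.05% BSA; 6-point qHTS titration about 60 µM downward; luminescence read.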
SMN2 splice up = qHTS Assay for Enhancers of SMN2 Splice Variant Expression; HEK293 SMN2-luciferase splicing reporter, luminescence, 30-36 h; Potency, µM (highest dose often 46.1 µM), for inactives: top-dose activity change, positive = activation, actives largely listed as activators; actives 2.8% (n = 210,000); AID 1458, 2008; note: % of control where 0% means no effect; nearly all actives have a fitted effect of over 55% in size
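qHTS luciferase splicing reporter: luminescence rises when SMN2 exon 7 is included in transfected HEK293 cells. Compound exposure lasted 30-36 h at 37C, with 4.5 mM final sodium butyrate as control, followed by a ONE-Glo read.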
Rab9 prom act = qHTS Assay for Rab9 Promoter Activators; Huh7 Rab9 promoter-luciferase reporter, luminescence, 24 h; Potency, µM (titrated, usually from 9.22 µM), inactives show at the highest dose activation, negative = inhibition, hits mostly activators; actives 2.8% (n = 320,000); AID 485297, 2010; note: % of control where 0% means no effect; nearly all actives have a fitted effect of over 60% in size
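Huh7 cells stably carrying a Rab9 promoter-luciferase reporter, 1500 cells per well in OP-MEM I with 10% FBS, treated with compound 24 hours at 37C. Luciferase activity read by luminescence after 10 minutes with Amplite reagent.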
KinaseGlo FLuc = Counterscreen for Luciferase (Kinase-Glo TM) Inhibition. Kinase-Glo luciferase, ATP luminescence, 8 min. Potency, µM (top dose mostly 38.3 µM), for inactives: top-dose activity change, negative = inhibition, usual class: inhibitors. actives 0.28% (n = 200,000); note: % is set by controls: 0 for no effect and ±100 for the full control effect; nearly all actives have a fitted effect of over 60% in size
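Inhibition of Kinase-Glo luciferase light generation was assessed at 10 uM ATP in pH 7.2 imidazole buffer, with luminescence measured after eight minutes at ambient temperature.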
NPC1 prom act = qHTS Assay for NPC1 Promoter Activators; actives 2.4% (n = 320,000); Potency, µM (titrated, usually from 9.22 µM), without a hit: top-dose activation, most hits filed as activators; AID 485313, 2010; Huh7 NPC1 promoter luciferase reporter, 24 h; note: % of control where 0% means no effect; nearly all actives have a fitted effect of over 60% in size
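Huh7 reporter cells (NPC1 promoter driving luciferase) are dosed with compound for 24 h at 37 °C, 5% CO2; luciferase detection reagent is then added and luminescence measured after 10 min at ambient temperature.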
* = called active by the depositor; ? = inconclusive; / = not tested or not shown; [ ] = dose if it differs, or a comment. Calls come from the whole dose curve; as a rule, active = well fitted curve in the direction sought with a large enough effect; inconclusive = small, poorly fitted or top-dose-only effect, or another doubt; inactive = no such curve, though single readings can be large; an effect the other way counts as inactive or inconclusive. Potency is the fitted concentration of half-maximal effect.

SMILES	FLuc modulator	SMN2 splice up	Rab9 prom act	KinaseGlo FLuc	NPC1 prom act
O=C(Nc1ccc(F)cc1)Nc1cccnc1Cl	17µM*	/	?	/	23%
CC1=NN(C(N)=S)C(=O)C1N=Nc1ccccc1O (stereo unspecified)	-5%	/	8%	/	26%
COc1ccc(-c2nsc(NC(=O)c3cccc(OC)c3)n2)cc1	11µM*	-36%	/	/	/
Fc1ccc(-c2csc(-c3nc(-c4ccc(Br)s4)cs3)n2)cc1	2%	-1%	/	/	/
CCSc1nnc(NC(=O)Nc2cccc(C)c2)s1	11µM*	/	?	/	?
COc1ccc(C2C(=O)N(C3CCC(C)CC3)CC(=O)N2C2CCCCC2)cc1OC (stereo unspecified)	4%	/	/	/	/
CCCCN=C(C)c1c(O)c2ccccc2oc1=O	19µM*	?	4µM*	1%	?
CCOC(=O)c1[nH]c(C)c(CCC(=O)Nc2cccc(C(F)(F)F)c2)c1C	4%	/	/	/	/
C=CCn1cccc(C(=O)Nc2ccc(OC)c(OC)c2)c1=O	?	-17%	3%	-3%	12%
CC(C)(C)n1cnc2cc(NCc3ccccc3O)ccc21	12µM*	/	8%	/	28%
CCc1cc2c(=O)c(-c3cscn3)coc2cc1OC	1.7µM*	13µM*	2µM*	0%	3.5µM*
Cc1ccccc1Cn1nnc(-c2ccc3c(c2)OCO3)n1	15µM*	4µM*	?	3%	21%
Cc1nc2ccc(-c3nc4cc(N)ccc4o3)cc2[nH]1	1.9µM*	2.8µM*	0.4µM*	-12%	0.4µM*
COc1ccc(-n2c(-c3ccc(C)cc3)cc3c2CC(C)(C)CC3=O)c(OC)c1	2%	-20%	/	/	/
O=C1C2C3C=CC(CC3)C2C(=O)N1c1ccc(Cl)cc1Cl (stereo unspecified)	15µM*	/	3%	/	4%
CC(C)c1ccc(NS(=O)(=O)c2ccc3[nH]cc(C(=O)NCC4CCCO4)c(=O)c3c2)cc1 (stereo unspecified)	?	-29%	/	/	/
C/C(=N\Nc1cc(N2CCOCC2)ncn1)c1ccc(O)cc1	19µM*	/	3%	/	0%
COc1ccc(CCNC(=O)Cc2c(C)c3cc4c(C(C)(C)C)coc4c(C)c3oc2=O)cc1	4%	3%	/	/	/
COc1ccc(-c2cc(-c3ccccc3)nc(SCC(=O)Nc3ccccc3F)c2C#N)cc1	-1%	-9%	/	/	/
COc1cc2c(cc1OC)C(c1ccc(F)cc1)N(c1ccc(F)cc1)C(=O)C2 (stereo unspecified)	-2%	23%	/	/	/
CCN1CCc2c(sc(NC(=S)NC(=O)c3ccccc3)c2C#N)C1	-9%	-1%	3%	-1%	-2%
O=C(O)c1ccccc1C(=O)c1ccc(-c2ccccc2)cc1	21µM*	/	1%[1.84 µM]	/	13%
Cc1ccc(Cc2nc(-c3cccnc3)no2)cc1	?	10%	7%	-1%	14%
COc1cccc(C(=O)Nc2nc3ccccc3s2)c1	2.1µM*	/	2µM*	/	3.5µM*
N#C/C(=C\c1ccc(C(=O)O)cc1)c1ccccn1	-18%	6%	-3%	-13%	-1%
SMILES	FLuc modulator	SMN2 splice up	Rab9 prom act	KinaseGlo FLuc	NPC1 prom act
N#CCCCS(=O)(=O)c1nnnn1-c1ccc(F)cc1Br	/	1%	/	2%	/
COC(=O)c1nn(-c2ccc3c(c2)CCN3C(C)=O)cc1O	0.54µM*	?	3.2µM*	11µM*	0.5µM*
COc1ccccc1CNC(=O)C(=O)NCC(c1ccc2c(c1)OCO2)N1CCOCC1 (stereo unspecified)	-1%	/	/	/	/
COc1ccc2nc(NC(=O)Nc3cccc4ccccc34)sc2c1	?	?	?	0%	22%
CCCCOC(=O)Oc1ccc2c(=O)c(Oc3cccc(C)c3)coc2c1	-15%	13µM*	20%	3%	9%
CC(C)(C)n1cnc2cc(NC(=O)c3ccc(Cl)cc3)ccc21	4.8µM*	/	0.5µM*	/	0.56µM*
O=C(Nc1ccc(Br)cc1F)N1CCC(CN2CCCC2)CC1	-1%	/	/	/	/
CCc1ccc(OCC(=O)Nc2ccc(-c3nc4ccccc4o3)c(O)c2)cc1	10%	?	3.5µM*	-5%	2µM*
COc1ccc(OC)c(C(C)NC(=O)Cn2c(=O)cc(C)c3c(C)nn(-c4ccc(C)cc4)c32)c1 (stereo unspecified)	-5%	/	/	/	/
COc1cc(/C=N/NC(=O)c2ccc3nc[nH]c3c2)ccc1O	?	/	-9%	/	-6%
NS(=O)(=O)c1ccc(NC(=O)c2ccc(-c3ccccc3)cc2)cc1	-1%	17%	-4%	3%	-3%
Cc1ccc(NC(=O)c2cccc(NC3=NC4CS(=O)(=O)CC4S3)c2)cc1C (stereo unspecified)	13µM*	/	-4%	/	1%
Cc1ccc(C)c(NC(=O)CCc2c(C)n(C)c3cc(-c4ccccc4C)nn3c2=O)c1	-11%	/	/	/	/
CCc1ccccc1NC(=O)c1ccc2c(c1)N(Cc1cccc(Cl)c1)C(=O)c1ccccc1S2(=O)=O	-3%	4%	/	/	/
Cc1ccc(/C(N)=N/OC(=O)c2cccc(Cn3cc(C(F)(F)F)ccc3=O)c2)cc1	21µM*	/	10%	/	?
COc1ccc(C(=O)Nc2cccc(-c3nnc(-c4ccco4)o3)c2)cc1	19µM*	-12%	8%	21%	19%
Cc1cccc(N2CCN(S(=O)(=O)c3cn(C)c(C)n3)CC2)c1C	-7%	/	/	/	/
O=C(Nc1nc2ccccc2s1)c1ccc(Cl)s1	1.9µM*	6.3µM*	?	1%	1µM*
Cc1ccc2oc(C(=O)N(C)Cc3ccc(C)o3)c(C)c2c1	27µM*	/	12%	/	9%
Cc1cc(/C=C2/NC(=O)N(c3ccccc3)C2=O)c(C)n1C(C)C	4.8µM*	10µM*	1.6µM*	-1%	3.2µM*
O=C(CNc1ccccc1Cl)c1ccc(Br)cc1	17µM*	/	1%	/	0%
C(=C/c1ccccc1)/c1ccccc1	/	17%	/	/	/
CCCn1c(=O)c2sccc2n2c(CCCC(=O)Nc3ccc(C)c(F)c3)nnc12	-3%	/	/	/	/
COc1cc(/C=N/Nc2ccccn2)ccc1O	6µM*	/	?	/	4%
O=C(NC1=NCCS1)c1ccc(OCC2CCCO2)cc1 (stereo unspecified)	?	10µM*	0.35µM*	-6%	0.4µM*
CCc1ccc(Oc2c(C(F)(F)F)oc3c(CN4CCC(C)CC4)c(O)ccc3c2=O)cc1	2%	-8%	/	/	/
COc1ccc(OC)c(Nc2nc(-c3cccs3)cs2)c1	?	27%	2%	6%	13%

Assay outcomes deposited in PubChem by National Center for Advancing Translational Sciences (NCATS).
